High-throughput results from PubChem BioAssay.
RmlCD inh 1536: M. tuberculosis RmlC/RmlD inhibition; P9WH09+P9WH11; RmlC+RmlD coupled enzyme assay, percent inhibition; primary screen in compound mixtures; inhibition, % at 3.6 µM; hit rate 0.03% among 160,000; AID 1533; in the data active means inhibition mostly above about 34%, no sharp cut-off
Target sequence (P9WH09 whole entry, looked up): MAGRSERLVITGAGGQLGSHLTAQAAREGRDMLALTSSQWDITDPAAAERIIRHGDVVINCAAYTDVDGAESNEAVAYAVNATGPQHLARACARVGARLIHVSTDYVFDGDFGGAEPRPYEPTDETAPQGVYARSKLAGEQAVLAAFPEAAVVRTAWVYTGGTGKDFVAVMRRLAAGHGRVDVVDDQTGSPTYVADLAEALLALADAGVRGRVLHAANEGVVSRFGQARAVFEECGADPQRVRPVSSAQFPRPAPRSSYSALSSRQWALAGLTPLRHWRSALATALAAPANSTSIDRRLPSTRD
Target sequence (P9WH11 whole entry, looked up): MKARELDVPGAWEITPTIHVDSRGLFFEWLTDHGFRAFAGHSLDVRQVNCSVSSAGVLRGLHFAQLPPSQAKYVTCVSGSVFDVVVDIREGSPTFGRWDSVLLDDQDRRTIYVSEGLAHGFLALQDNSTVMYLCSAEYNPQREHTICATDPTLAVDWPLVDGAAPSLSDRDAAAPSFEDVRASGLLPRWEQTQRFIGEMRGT
YopH inh: blocks Yersinia enterocolitica YopH tyrosine phosphatase; fluorescence Ex485/Em525; inhibition, % (no concentration beside the values); hit rate 0.16% among 140,000; AID 898; in the data active means inhibition above about 50%
Active calls of the source: *; . = no result given. The sample as a whole holds a higher share of hits than the screen did.

SMILES | RmlCD inh 1536 | YopH inh
CCOCCCNC(=O)C(NC(=O)CC1NC(=O)NC1=O)c1ccc(Cl)cc1 (stereo not drawn) | 2 | -46
O=C(CSc1ncn[nH]1)c1ccc2c(c1)OCO2 | -10 | 57*
Nc1c(NCCC2=CCCCC2)c(=O)[nH]c(=O)n1Cc1ccccc1 | . | -13
Cc1oc2c(c1C(=O)O)C(=O)c1ccccc1C2=O | -8 | .
Cc1ccccc1Nc1nc(N)nc(CSc2n[nH]c(N)n2)n1 | 7 | .
[O-]/[N+](=C\c1ccc(F)cc1)c1ccccc1 | . | 59*
CN1C(=O)N(C)C2(c3ccccc3)NC(=O)NC12c1ccccc1 (stereo not drawn) | -4 | -26
Cc1onc(-c2ccccc2)c1C(=O)NCc1ccccn1 | -2 | 53*
Cc1ccc(N(CC(=O)NCCSc2nc3ccccc3s2)S(=O)(=O)c2ccccc2)c(C)c1 | 1 | -14
COc1cc([N+](=O)[O-])cc2cc(C(=O)N3CCCC3)c(=O)oc12 | -10 | .
CC(C(=O)N1CCc2ccccc21)N1CCc2ccccc2C1 (stereo not drawn) | . | -2
COc1ccc(CCNC(=O)CN2C(=O)c3ccccc3S2(=O)=O)cc1OC | 2 | -2
COc1ccc(Cc2nnc(NC(=O)c3cccs3)s2)cc1OC | -8 | .
Cc1ccc(N2C(=O)[C@@H]3[C@H](C2=O)C2c4ccccc4C=CN2[C@@H]3C(=O)c2ccco2)cc1 (stereo partly drawn) | 9 | 92*
CCOC(=O)/C(C)=N/NC(=O)c1ccc([N+](=O)[O-])cc1 | 13 | .
Nc1cccc(C2=Nc3cccc4cccc(c34)N2)c1 | 9 | 62*
COc1ccc(N2C(=O)[C@@H]3[C@H](C2=O)[C@H]2c4ccccc4C=CN2[C@@H]3C(=O)Nc2ccccc2)cc1 | 11 | 5
Cc1ccc(NC2=C(Cl)C(=O)c3ccccc3C2=O)cc1 | -1 | 3
COc1ccc(CCN2C(=O)c3ccncc3C2=O)cc1OC | 22 | 51*
CC(=O)N(C)C1=C(N2CCOCC2)C(=O)c2ccccc2C1=O | . | 16
COc1ccccc1-c1c(C)nn2c(N3CCN(c4ccccc4OC)CC3)cc(C)nc12 | 12 | 2
COc1ccc(-c2cc(=NCCC(=O)O)c3cc(C)ccc3o2)cc1 | 32* | .
Cn1c(-c2ccccc2)cc(=O)c2ccccc21 | . | -4
CCOc1ccccc1OC(=O)c1cc2ccccc2oc1=O | -5 | .
Cc1ccc2c(C)[nH]c(=O)cc2c1 | . | 90*
SMILES | RmlCD inh 1536 | YopH inh
COc1ccc(-n2c(NC(=O)c3ccco3)c(C#N)c3nc4ccccc4nc32)cc1 | 7 | 90*
COC1=C(c2ccccc2)C(=O)c2ccccc2C1=O | . | 49
O=C1Cc2ccccc2C(=O)N1CCc1ccccc1 | 8 | 100*
O=C(O)CCCNc1cc(N2CCC3(CC2)OCCO3)c2noc3c2c1C(=O)c1ccccc1-3 | -11 | 9
CSc1nsc(/C=C/Nc2ccc(Cl)cc2)c1C#N | . | 56*
O=S(=O)(c1ccc2ccccc2c1)N1CCC(c2nc(-c3ccncc3)no2)CC1 | . | 50*
CC(=O)Nc1cccc(OCCCNC(=O)c2ccc(C(C)(C)C)cc2)c1 | -10 | .
O=c1[nH]c(SCc2cccc(Cl)c2)nc2[nH]ncc12 | -11 | .
Cc1ccc(CSCCNC(=O)CN2C(=O)c3ccccc3S2(=O)=O)cc1 | . | 56*
Cn1c2ccccc2c(=O)n2c(=O)c3ccccc3cc12 | . | 101*
C=CCn1cccc(C(=O)Nc2cc(OC)ccc2OC)c1=O | 13 | .
Fc1ccc(-c2csc3[n+]2CCS3)cc1 | . | -9
CCCc1nnc(NC(=O)c2ccc(N3C(=O)C4C5C=CC(C5)C4C3=O)cc2)s1 (stereo not drawn) | . | -21
Cc1nc2sc(C(c3ccc(F)cc3)N3CCOCC3)c(O)n2n1 (stereo not drawn) | . | -21
COCCCn1c(=O)/c(=C\c2ccccc2OC(F)F)s/c1=C(/C#N)C(=O)NC(C)C | -8 | -16
Cc1ccc(-c2cc(=O)[nH]c3ccccc23)cc1 | . | -43
CN(C)c1cccc(C(=O)OCc2cc(=O)oc3cc(O)ccc23)c1 | 11 | 10
O=C1N(Cc2cccnc2)C[C@@H]2C[C@@H](c3cccc(OC4CCCC4)c3)N3CCC[C@@]123 | -3 | .
O=C1C=Cc2ccccc2C1=O | . | 63*
CN1c2ccccc2N(C)C1(C)c1ccccc1 | 9 | 85*
CC(C)CC(=O)NC(=S)Nc1ccc(S(=O)(=O)N2CCCC2)cc1 | 19 | .
Cc1cccc(Oc2nc(CN3CCOCC3)nc3sc4c(c23)CCCC4)c1 | 5 | -17
O=C(NC1(O)C(=O)c2ccccc2C1=O)c1c(Cl)cccc1Cl | -3 | .
O=C(c1ccco1)[C@@H]1[C@@H]2C(=O)N(c3ccccc3)C(=O)[C@@H]2C2c3ccccc3C=CN21 (stereo partly drawn) | . | 82*
O=C(C[n+]1cccc(O)c1)Nc1ccc(Br)cc1 | 4 | .
SMILES | RmlCD inh 1536 | YopH inh
COC(=O)CN1C(=S)N(Cc2ccccc2)C(=O)C1CC(=O)Nc1ccc(Br)cc1 (stereo not drawn) | 10 | 0
CCN1c2ccccc2N(C)C1(C)c1ccccc1 (stereo not drawn) | 0 | 92*
Cc1cc(=O)oc2ccc(OC(=O)CC(C)C)cc12 | 16 | .
COc1ccc(C(=O)OC2CCN(C)CC2)cc1 | . | 3
O=C(C1=C(c2ccccc2)C(=O)c2ccccc2C1=O)c1ccccc1 | -9 | -30
O=C(O)c1ccccc1SCC(=O)N1CCCCC1 | 12 | -31
COc1ccccc1-c1c(C)nn2c(N3CCCCCC3)cc(C)nc12 | 2 | 81*
CN(C)/C=N/NC(=O)c1ccccc1 | -11 | .
O=C(NCC1CCCO1)c1ccc(NS(=O)(=O)c2ccccc2)cc1 (stereo not drawn) | -10 | .
O=C1[C@@H]2[C@@H]3C[C@@H]([C@H]4ON=C(c5ccc(OCc6ccccc6)cc5)[C@@H]34)[C@@H]2C(=O)N1c1ccc2c(c1)OCO2 | 9 | -20
C1CCc2nc3c(nc2C1)CCCC3 | 70 | .
COc1ccc(-n2nc3ccccc3n2)cc1 | 0 | 50*
O=C(CSc1ncn[nH]1)c1ccc2c(c1)OCCO2 | -11 | -18
CCOCc1c(C(=O)OCC(=O)/C(C#N)=C(\C)N)oc2ccccc12 | 17 | .
CCOC(=O)c1oc2ccc(Br)cc2c1CSc1nnc(C)s1 | -2 | 88*
COc1ccccc1CN1C(=O)c2ccccc2C1C(=O)NC1CCC(C)CC1 (stereo not drawn) | -13 | .
CSc1cccc(NC(=S)NCCCN2CCN(c3ccc(F)cc3)CC2)c1 | 9 | .
CCOC(=O)CC(=O)CSc1nc(CC)c(C)cc1C#N | 36* | .
O=C1C(=O)c2c(C(=O)c3ccccc3)coc2-c2ccccc21 | 9 | 75*
COC1=C(N)C(=O)c2nc(-c3nc(C(=O)O)c(C)c(-c4ccc(OC)c(OC)c4O)c3N)ccc2C1=O | . | 101*
CCOC(=O)c1c(/N=C/c2ccc(O)cc2O)sc2c1CCC2 | . | -16
COC1=C(Nc2ccc(OC)cc2)C(=O)c2ccccc2C1=O | -12 | -19
Cn1nc(-c2ccc(Cl)cc2)nc2c(=O)n(C)c(=O)nc1-2 | . | 101*
COc1ccc(NC(=O)c2ccc(COc3ccc(C)cc3)o2)cc1 | 8 | .
CC(C)(C)C(=O)[C@@H]1[C@@H]2C(=O)N(c3ccc4c(c3)OCCO4)C(=O)[C@@H]2C2c3ccccc3C=CN21 (stereo partly drawn) | . | 5
Cc1c(Br)cc(C(=O)OC2CCN(C)CC2)c(C)c1C | 17 | 54*
OC(COc1cccc2ccccc12)CN1CCN(c2ccccc2Cl)CC1 (stereo not drawn) | 0 | .
O=C(CSc1nnc(-c2cccs2)o1)Nc1cccc(S(=O)(=O)N2CCCCC2)c1 | 47 | -15
CCc1nc(SCC(=O)O)c(C#N)cc1C | 11 | -46
N#Cc1c(N)n(CCNC(=O)c2ccccc2)c2nc3ccccc3nc12 | . | -27
